Test results reported in PubChem BioAssay AID651692 (Broad Institute, 2012).
Entries with a potency or affinity are not part of this list. Unmarked numbers belong to inactive results.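 How the source made its calls: active means fitted half-maximal concentration for loss of cell signal no higher than twice the top valid tested concentration; inconclusive means flat curve at 30 to 70% inhibition, or poor fit; inactive means flat within 30%, signal rise, or potency above limit.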

test: MDA-MB-231 cell growth inhibition, dose response, cytotoxicity control for RAD54 inhibitor project, CellTiter-Glo luminescence, cherry-pick (AID 651692); conditions: MDA-MB-231 viability, 24 h; series mostly up to 26 µM; activity change, negative = growth inhibition: at the top concentration;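 further: 0% = median of sample compound wells and -100% = staurosporine control wells; more negative values mean stronger loss of viable cell signal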

SMILES | activity change, negative = growth inhibition
COC(=O)c1c(NC(=O)c2ccc([N+](=O)[O-])o2)sc2c1CCN(C(C)C)C2 | 12.9%
Cc1ccc2nc(C)c3c(c2c1)N(c1ccc(F)cc1)CC3 | -8.5%
COc1cccc(-c2cnc3c(NC(C)=O)cc(-c4cccc(C(=O)NCCN(C)C)c4)cn23)c1 | -22.6%
CN(C)CCc1cc2c(c3c1ccc1ccccc13)OCO2 | -11%
COc1ccc(C(=O)CN2CCN(CCN3C(=O)c4cccc5cccc(c45)C3=O)CC2)cc1 | 2.15%
COc1ccccc1Nc1nc(NCC2CCCO2)c2ccccc2n1 (centres undefined) | 5.68%
CCOCCCn1c(=N)c(C(=O)NCCN2CCOCC2)cc2c(=O)n3cccc(C)c3nc21 | 1.54%
CCN1CCN(c2cc(C)c3cc(NC(=S)NCCCN4CCc5ccccc5C4)ccc3n2)CC1 | -3.87%
COc1ncccc1-c1cc2nc(NCCCN(C)C)n(C)c(=O)c2s1 | 6.33%
CCN1CCN(c2nc(N)c([N+](=O)[O-])c(Nc3cccc(C)c3)n2)CC1 | -7.02%
CN(C)CCOc1nc(-c2ccccc2)nc2c1oc1ccccc12 | -10.9%
Cn1c2ccccc2c(=O)c2cc(NCCCN3CCOCC3)ccc21 | 7.21%
CCOC(=O)c1cnc2c(C)cc(C)cc2c1NCCCN1CCOCC1 | 13.4%
CCN1CCN(c2cc(C)c3cc(NC(=S)N4CC(C)CC(C)C4)ccc3n2)CC1 (centres undefined) | -2.48%
c1ccc2c(c1)oc1c(Nc3ccc(CN4CCOCC4)cc3)ncnc12 | 2.94%
Cc1cc(C)c2nc(C)cc(Nc3ccc(C(=O)NCCO)cc3)c2c1 | -0.096%
COc1cccc2sc3ccc(NCCC4CCCN4C)cc3c(=O)c12 (centres undefined) | -11.6%
Cc1ccc(-c2nc(N3CCN(C)CC3)c3ccccc3n2)cc1 | -0.384%
CCOC(=O)c1c(NC(=O)c2ccc(S(=O)(=O)N3CCOCC3)cc2)sc2c1CCN(C)C2 | -4.66%
CC(=O)Nc1cc(-c2ccc(N3CCN(C)CC3)cc2)cn2c(-c3ccc(S(C)(=O)=O)cc3)cnc12 | -10.1%

SMILES | activity change, negative = growth inhibition
CN(C)CCCN(C(=O)c1ccc([N+](=O)[O-])o1)c1nc2cc3c(cc2s1)OCO3 | 10.8%
Cc1cccn2c(=O)c3cc(C(=O)NCC4CCCO4)c(=N)n(C4CCCCC4)c3nc12 (centres undefined) | 9.09%
CN(C)CCCNc1nc2cc(-c3ccc4c(ccn4C)c3)sc2c(=O)n1C | -4.29%
CN1CCN(c2ncnc3c2[nH]c2ccc(F)cc23)CC1 | 7.02%
CN(C)CCSc1nc(N)c2c3c(sc2n1)CN(C)CC3 | 1.23%
CCN1CCN(c2nn3c(=O)c4ccccc4nc3c3ccccc23)CC1 | -13.4%
Cc1cccc2c1-c1sc(C(=O)NCCCN3CCCC(C)C3)cc1CO2 (centres undefined) | -13.9%
CN1CCN(CC(=O)Nc2nc(-c3c[nH]c4ccccc34)cs2)CC1 | 0.076%
CCCN(CCC)CCCNC(=S)Nc1ccc2nc(N3CCCC3)cc(C)c2c1 | -3.41%
CC1CCCN(CCCNC(=O)c2cc3c(Cl)nc4ccccc4c3s2)C1 (centres undefined) | -16.3%
COc1ccc(-c2nn(C)c3sc(C(=O)NCCN(C)C)cc23)cc1OC | 5.24%
Nc1c(C(=O)NCCN2CCOCC2)c2nc3ccccc3nc2n1-c1ccc2c(c1)OCO2 | -0.672%
c1ccc(-c2cc(NCCN3CCCCC3)c3ccccc3n2)cc1 | -16.1%
COc1ccc(CCNc2c3ccccc3nc3ccccc23)cc1OC | -1.11%
COc1ccccc1CNC(=O)c1cccs1 | -3.64%
CCN(CC)CCN(C(=O)c1ccc2ncsc2c1)c1nc2cc3c(cc2s1)OCO3 | -2.56%
CN(C)CCN(C(=O)CN1C(=O)c2ccccc2C1=O)c1nc2cc3c(cc2s1)OCCO3 | -2.76%
COC(=O)c1c(NC(=O)c2ccc(S(=O)(=O)N3CCOCC3)cc2)sc2c1CCN(C(C)C)C2 | 10.1%
Cc1ccsc1-c1cc2nc(NCCCN(C)C)n(C)c(=O)c2s1 | -2.29%
